Several values for one entry are separate records, joined by “and”; a condition that tells them apart may be missing. Identical values can stand only once. The whole screen tested about 5,500 compounds, of which about 2,000 (36%) were called active. Not shown: some 18% with an inconclusive outcome. No stated cut-off is given here; in the data, active means normalized growth mostly below about 0.91 (no sharp cut-off); inconclusive means no clear call, values can overlap the other calls; inactive means mostly above about 0.92. This is one part of the list.
Assay: chemical genetic growth profiling, strain panel (AID 1159580);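 further: tested at 20 µM; growth read once vehicle control cultures reached saturation at 30 °C; 1 = growth at the plate median or of vehicle wells; lower values mean less growth of the strain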
Conditions: S. cerevisiae deletion strains, growth OD

Measured: normalized growth

Cn1cnc([N+](=O)[O-])c1Sc1ncnc2nc[nH]c12
inactive: locus YAL021C, strain ccr4, hits give low values 1.03 | locus YAL026C, strain drs2, hits give low values 1.04 | locus YAL030W, strain snc1, hits give low values 1.02 | locus YAL040C, strain CLN3, hits give low values 1.01 | locus YBL061C, strain skt5, hits give low values 1.03 | locus YBR009C, strain hhf1, hits give low values 1.01 | locus YBR021W, strain FUR4, hits give low values 1.02 | locus YBR023C, strain chs3, hits give low values 1.02 | locus YBR171W, strain sec66, hits give low values 1.02 | locus YBR229C, strain ROT2, hits give low values 1.01 | locus YBR231C, strain swc5, hits give low values 1.01 | locus YBR279W, strain paf1, hits give low values 1.01 | locus YCL011C, strain gbp2, hits give low values 1.01 | locus YCL016C, strain dcc1, hits give low values 1.04 | locus YCL029C, strain bik1, hits give low values 0.997 | locus YCL069W, strain vba3, hits give low values 1.02 | locus YCR088W, strain abp1, hits give low values 1.02 | locus YDL005C, strain med2, hits give low values 1.01 | locus YDL035C, strain GPR1, hits give low values 1.03 | locus YDL040C, strain nat1, hits give low values 1.02 | locus YDL074C, strain BRE1, hits give low values 1.01 | locus YDL101C, strain DUN1, hits give low values 1.01 | locus YDL134C, strain PPH21, hits give low values 1.02 | locus YDL185W, strain tfp1, hits give low values 1 | locus YDL192W, strain arf1, hits give low values 0.994 | locus YDR001C, strain nth1, hits give low values 1.02 | locus YDR069C, strain doa4, hits give low values 1.02 | locus YDR101C, strain arx1, hits give low values 0.999 | locus YDR137W, strain rgp1, hits give low values 1.02 | locus YDR150W, strain NUM1, hits give low values 0.999 | locus YDR159W, strain sac3, hits give low values 1 | locus YDR162C, strain NBP2, hits give low values 1.03 | locus YDR195W, strain ref2 0.996 | locus YDR297W, strain sur2, hits give low values 1.03 | locus YDR318W, strain mcm21, hits give low values 0.996 | locus YDR334W, strain swr1, hits give low values 1.03 | locus YDR335W, strain msn5, hits give low values 1.01 | locus YDR363W, strain ESC2, hits give low values 1.01 | locus YDR388W, hits give low values 0.985 | locus YDR392W, strain spt3, hits give low values 1.04 | locus YDR502C, strain sam2, hits give low values 0.985 | locus YEL003W, strain gim4, hits give low values 1.03 | locus YEL037C, strain rad23, hits give low values 1.01 | locus YEL061C, strain CIN8 (second series), hits give low values 1.03 | locus YEL061C, strain CIN8, hits give low values 1.01 | locus YER002W, strain NOP16, hits give low values 0.995 | locus YER015W, strain faa2, hits give low values 1.02 | locus YER016W, strain bim1, hits give low values 1.01 | locus YER110C, hits give low values 0.989 | locus YER111C, strain swi4, hits give low values 1.03 | locus YER155C, strain BEM2 (second series), hits give low values 0.996 | locus YER155C, strain BEM2, hits give low values 1.01 | locus YER167W, strain BCK2, hits give low values 1.02 | locus YFR010W, strain ubp6, hits give low values 1 | locus YGL078C, strain dbp3, hits give low values 0.988 | locus YGL086W, strain mad1, hits give low values 0.991 | locus YGL167C, strain pmr1, hits give low values 1.02 | locus YGL173C, strain kem1, hits give low values 1.02 | locus YGL227W, strain vid30, hits give low values 1 | locus YGL240W, strain doc1, hits give low values 1.04 | locus YGL248W, strain PDE1, hits give low values 1.01 | locus YGL253W, strain hxk2, hits give low values 1.03 | locus YGR078C, strain PAC10, hits give low values 1.01 | locus YGR135W, strain pre9, hits give low values 0.991 | locus YGR229C, strain SMI1, hits give low values 1.03 | locus YGR252W, strain gcn5, hits give low values 0.974 | locus YHR013C, strain ard1, hits give low values 1.02 | locus YHR027C, strain rpn1, hits give low values 1.03 | locus YHR030C, strain SLT2, hits give low values 1.02 and 1.08 | locus YHR079C, strain IRE1 (second series), hits give low values 0.995 | locus YHR079C, strain IRE1, hits give low values 1.05 | locus YHR094C, strain hxt1, hits give low values 0.994 | locus YHR129C, strain ARP1, hits give low values 1.01 | locus YHR142W, strain chs7, hits give low values 1.06 | locus YHR200W, strain rpn10, hits give low values 0.994 | locus YIL066C, strain RNR3, hits give low values 1.03 | locus YIL073C, strain SPO22, hits give low values 1.02 | locus YIL125W, strain kgd1, hits give low values 0.991 | locus YIR030C, strain dcg1, hits give low values 0.992 | locus YJL092W, strain hpr5, hits give low values 1.02 | locus YJL095W, strain BCK1 (second series), hits give low values 1 | locus YJL095W, strain BCK1, hits give low values 0.988 and 1.05 | locus YJL115W, strain asf1, hits give low values 1.05 | locus YJL129C, strain trk1, hits give low values 1.03 | locus YJL134W, strain LCB3, hits give low values 1.01 | locus YJL154C, strain vps35, hits give low values 1.02 | locus YJL164C, strain tpk1, hits give low values 1.04 | locus YJL166W, strain qcr8, hits give low values 1.02 | locus YJL168C, strain set2, hits give low values 0.993 | locus YJL187C, strain SWE1 (second series), hits give low values 0.997 | locus YJR043C, strain POL32, hits give low values 1.04 | locus YJR066W, strain TOR1, hits give low values 0.998 | locus YJR075W, strain HOC1, hits give low values 1.01 and 0.99

— PubChem BioAssay AID1159580 (chemical genetic matrix, 2015)
